Screening data (PubChem)
This is a sample that favours compounds with a hit; in the whole collection about 1.4% have one here.
MbtI inh: inhibitors of Mycobacterium tuberculosis siderophore enzyme MbtI | purified MbtI enzyme, fluorescence intensity read-out | inhibition, % (concentration not given with the values) | actives 0.89% (n = 100,000) | AID 493033; in the data active means inhibition mostly above about 56%, no sharp cut-off; inactive means mostly below about 77%
AID504770: E. coli YBA685 growth inhibition, screen for V. cholerae RctB inhibitors; E. coli YBA685 rctB-dependent plasmid, OD600 growth, 3 h; hits give low values; z-score (test concentration not listed); actives 0.27% (n = 130,000); AID 504770; in the data active means z-score below about -2, passing the limit was not always enough
Mtb MenB inh: Mtb MenB enzyme inhibition. P9WNP5. inhibition, % (concentration not given with the values). actives 0.43% (n = 100,000). MenB enzyme assay, absorbance read-out; in the data active means inhibition above about 21%, passing the limit was not always enough
Target sequence (P9WNP5 whole entry, looked up): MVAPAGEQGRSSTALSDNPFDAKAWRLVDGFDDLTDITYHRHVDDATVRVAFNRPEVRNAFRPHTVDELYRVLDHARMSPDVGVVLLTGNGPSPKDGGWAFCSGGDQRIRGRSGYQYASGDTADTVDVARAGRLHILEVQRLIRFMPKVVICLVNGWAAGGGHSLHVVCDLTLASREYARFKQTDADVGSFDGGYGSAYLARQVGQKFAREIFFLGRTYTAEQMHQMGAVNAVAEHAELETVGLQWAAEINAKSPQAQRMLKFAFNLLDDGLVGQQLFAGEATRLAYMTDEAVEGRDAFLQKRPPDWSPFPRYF
PV pol inh: poliovirus RNA polymerase inhibition; % elongation, % (compound at 16.7 µg/mL); AID 588519; actives 0.66% (n = 150,000); poliovirus polymerase elongation, fluorescence polarization; hits give low values; in the data active means % elongation below about 90%
Starred values were filed as active, the others as inactive.

Screening O=C(O)CCC(=O)c1cccs1 returned MbtI inh -4, AID504770 -0.3 and PV pol inh 82*.
COC(=O)C1=NNC2(c3ccc(C)cc3)C(=O)N(c3ccc(C)cc3)C(=O)C12 (stereo not drawn) was read as MbtI inh -12, AID504770 1.5, Mtb MenB inh 36* and PV pol inh 102.
For COc1ccc(OC)c(C(=O)CSC#N)c1 the results were MbtI inh -45, AID504770 1.9, Mtb MenB inh -5 and PV pol inh 103.
Screening Cc1ccccc1N1C(=O)C=CC1=O returned MbtI inh 100*, AID504770 0.9, Mtb MenB inh -18 and PV pol inh 100.
Screening O=C(Nc1ccccc1Cl)c1cc2c(s1)CCC2 returned MbtI inh 4, AID504770 -1.5 and PV pol inh 102.
For Cc1nn(C)c(Cl)c1NC(=O)OCC(C)(C)C the results were AID504770 -0.85.
For N#Cc1ccc(CSc2nnnn2C2CC2)cc1 the results were MbtI inh -9, AID504770 -0.3, Mtb MenB inh -18 and PV pol inh 35*.
O=c1c(Cl)c(Cl)cnn1-c1ccc(C(F)(F)F)cn1 was read as MbtI inh 20, AID504770 1.9, Mtb MenB inh -31 and PV pol inh 88*.
`O=C(Sc1nnnn1-c1ccccc1)c1cccc(Cl)c1` gave AID504770 0.2.
Oc1cc(Cl)c(Cl)cc1O was read as MbtI inh 102*, AID504770 -3.5*, Mtb MenB inh -61 and PV pol inh 92.
Screening CCC1COC(c2cccn2Cc2ccccc2)=N1 (stereo not drawn) returned AID504770 -0.3.
For O=C1CSC(=S)N1c1cccc(O)c1 the results were AID504770 -3.1*.
O=C1OC(N2CCc3ccccc3C2)c2ccccc21 (stereo not drawn) was read as MbtI inh -22, AID504770 -0.55, Mtb MenB inh -6 and PV pol inh 103.
Screening COc1ccccc1OCCNc1ncnc2sccc12 returned MbtI inh 4, AID504770 0.75, Mtb MenB inh -5 and PV pol inh 104.
Screening CC(OC(=O)c1cccn1C)C(=O)Nc1ccc(Cl)cc1 (stereo not drawn) returned MbtI inh -4, AID504770 0.15, Mtb MenB inh -14 and PV pol inh 113.
CCCCC1CCC(C(=O)O)CC1 (stereo not drawn) was read as MbtI inh -7, AID504770 -0.5 and PV pol inh 101.
`CC(C)C(=O)Nc1ccc2nc(SCC(=O)N3CCc4ccccc43)sc2c1` gave PV pol inh 83*.
`O=C(CSc1nnnn1-c1ccc2c(c1)OCCO2)NC1CCCC1` gave MbtI inh -16, AID504770 -0.2, Mtb MenB inh 21 and PV pol inh 101.
CC(=O)OC(OC(C)=O)c1ccc(S(N)(=O)=O)cc1 was read as MbtI inh -20, AID504770 -0.05, Mtb MenB inh -20 and PV pol inh 103.
`CC(C)(C)c1ccc(C(=O)Nc2ccc(-c3nc4ccccc4o3)c(O)c2)cc1` gave PV pol inh -10*.
For O=C(NCc1ccco1)C(=S)N1CCOCC1 the results were MbtI inh 76*, AID504770 -0.3, Mtb MenB inh -6 and PV pol inh 99.
Screening O=C(Nc1ccc2c(c1)OCO2)c1cnn2c(C(F)(F)F)cc(-c3ccco3)nc12 returned MbtI inh -7, AID504770 -0.05, Mtb MenB inh -17 and PV pol inh 99.
For CC(=O)/C=C(\C)Nc1ccccc1S the results were MbtI inh 1, AID504770 -1.2, Mtb MenB inh 28* and PV pol inh 101.
For O=C(CCc1nnc2ccc(N3CCC4(CC3)OCCO4)nn12)Nc1ccc2c(c1)OCO2 the results were MbtI inh -11, AID504770 0.55, Mtb MenB inh -41 and PV pol inh 101.
`CCOc1ccc(CCNC(=O)Nc2cn(C)c(=O)c3ccccc23)cc1OCC` gave MbtI inh -7, AID504770 -0.15, Mtb MenB inh -12 and PV pol inh 101.
`COc1cccc(C(O)C(F)(F)F)c1` (stereo not drawn) gave MbtI inh 8, AID504770 0.8, Mtb MenB inh 29* and PV pol inh 100.
For Oc1ccccc1C1OCC(C2CC=CCC2)CO1 (stereo not drawn) the results were MbtI inh -8, AID504770 1.6, Mtb MenB inh 36* and PV pol inh 104.
For NC(=O)CCS(=O)(=O)c1ccccc1 the results were MbtI inh -1, AID504770 -1.1, Mtb MenB inh -19 and PV pol inh 105.
